PINK1 modulator – A Quantitative High throughput Screen to Identify Chemical Modulators of PINK1 Expression; PINK1 immunofluorescence, high-content cytometry, 24 h; Potency, µM (top dose mostly 76.6 µM), for inactives: at the highest dose activation (PINK1 increase), actives largely listed as activators; 410,000 compounds, 0.2% hits; active means well fitted activation curve with a large enough effect; inconclusive means small, poorly fitted or top-dose-only effect; cell line not stated here; further: % of control where 0% means no effect; nearly all actives have a fitted effect of over 65% in size
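Readout is PINK1 immunofluorescence, quantified alongside mitochondrial, cell and nuclear markers by laser-scanning microplate cytometry. Cells from a stable line were exposed to compound titrations (5 concentrations) for 24 hours, with CCCP controls.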
KB-V1 MDR tox – qHTS assay for MDR1-selective chemotherapeutics: Primary screen using the drug-selected MDR subline cells KB-V1. KB-V1 MDR cells viability, CellTiter-Glo, 72 h. Potency, µM (series often up to 46.1 µM), usual class: cytotoxic. 400,000 compounds, 3.4% hits; further: on the % scale 0 is the no-effect control and ±100 the full control effect; nearly all actives have a fitted effect of over 60% in size
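Potencies derive from concentration-effect curves fitted to normalized luminescence (CellTiter-Glo) of KB-V1 cells treated for 72 h at 37 degrees C in phenol-red-free DMEM containing 10% FBS.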
MCF10A rereplic – A quantitative high throughput screen for small molecules that induce DNA re-replication in MCF 10a normal breast cells | MCF 10A DNA re-replication, Hoechst nuclear intensity, 48 h | Potency, µM (doses to about 46.1 µM), inactives show at the top dose activity, positive = re-replication, most hits filed as activators | 350,000 compounds, 2.9% hits | AID 624296, 2012; further: % of control where 0% means no effect; nearly all actives have a fitted effect of over 50% in size
KB-3-1 cytotox – qHTS assay for MDR1-selective chemotherapeutics: Primary screen using the parental adenocarcinoma cell KB-3-1; AID 1347075, 2019; Potency, µM (top dose mostly 46.1 µM), hits mostly cytotoxic; KB-3-1 viability, CellTiter-Glo ATP luminescence, 72 h; 400,000 compounds, 1.4% hits; further: on the % scale 0 is the no-effect control and ±100 the full control effect; nearly all actives have a fitted effect of over 60% in size
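KB-3-1 parental drug-naive adenocarcinoma cells in DMEM/10% FBS, incubated 72 h at 37 C with pin-transferred compounds across a concentration series. Viability by CellTiter-Glo luminescence; concentration-response curves fitted after normalization.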
SW480 rerep – A quantitative high throughput screen for small molecules that induce DNA re-replication in SW480 colon adenocarcinoma cells; SW480 DNA re-replication, Hoechst DNA content imaging, 48 h; Potency, µM (highest dose often 46.1 µM), for inactives: top-dose re-replication activation, usual class: activators; 340,000 compounds, 1.8% hits; AID 624297, 2012; further: % of control where 0% means no effect; nearly all actives have a fitted effect of over 55% in size
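Treated cells incubate 48 hr (37 C, 5% CO2), are stained 40 min with Hoechst, and nuclear fluorescence is enumerated; a rise in nuclei with high DNA signal marks re-replication.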
An asterisk follows results filed as active; i = inactive; ? = inconclusive; · = not tested or not shown; ! = repeats disagree; [ ] = dose if it differs, or a comment. An excerpt weighted towards active compounds, which were near 6.7% of everything screened. Unless noted, the call rests on the fitted dose curve; in most records, active means well fitted curve in the direction sought with a large enough effect; inconclusive means small, poorly fitted or top-dose-only effect, or another doubt; inactive means no such curve, though single readings can be large; an effect the other way counts as inactive or inconclusive. Potency means the concentration at half of the fitted maximal effect.

SMILES	PINK1 modulator	KB-V1 MDR tox	MCF10A rereplic	KB-3-1 cytotox	SW480 rerep
CCOC(=O)c1cc2c(=O)n3ccccc3nc2n(C(C)C)c1=NC(=O)c1cc2ccccc2o1	2%	i	·	i	·
Cn1cnnc1Sc1ccc(CN2CCOc3ccc(C4=Cc5ccccc5C4)cc3C2)o1	1%	·	·	·	·
O=C(Nc1ccc2c(c1)OCO2)C1CCN(S(=O)(=O)c2ccc3c(c2)OCCO3)CC1	-2%[38.3 µM]	?	4%	i	29%
CCN(CC)c1ccc(NC(=O)c2cnccn2)cc1S(=O)(=O)Nc1ccc(OC)cc1	8%	4.1µM*	?	?	?
CCC(=O)N1CCc2cc(S(=O)(=O)NCCC(=O)Nc3ccc(CC)cc3)ccc21	1%	i	·	i	·
CC(C)C[C@@H]1CN(CCCC[C@H]2CNC(=O)C(=O)N2CCC2CCCCC2)C(=O)C(=O)N1CCc1ccc(O)cc1	0%	i	·	i	·
CCOc1ccc(NC(=O)Cn2nnc(C(=O)Nc3ccc(OCC)cc3)c2N)cc1	4%	i	·	i	·
CCOC(=O)Nc1ccc2c(c1)N(C(=O)CNC)c1ccccc1CC2	2%	i	?	i	-17%
Cc1cccc(Cl)c1OCCCCn1ccnc1	-3%[38.3 µM]	21µM*	10%	i	5%
CCOc1ccc(CCNC(=O)C2CCN(S(=O)(=O)N3CCC(C)CC3)CC2)cc1OCC	5%	2.6µM*	5%	i	10%
Cc1ccccc1OCC(=O)Nc1ccc(N2CCN(C(=O)c3ccco3)CC2)cc1	1%	7.3µM*	0%	?	-2%
COC(=O)[C@]12CCCCC=C1N(Cc1cccc3ccccc13)C(=O)[C@H](CC(=O)NCc1ccc(OC)c(OC)c1)C2	5%	?	·	5.8µM*	·
COc1cc(N(C)C)c(OC)cc1/C=C1\Cc2ccccc2C1=O	15%	i	·	i	·
CC(=O)Nc1cccc(C(=O)/C=C/c2ccc(Br)cc2)c1	-1%	?	5.8µM*	i	21µM*
Cc1cccc2cc(C#N)c(SCC(=O)Nc3ccccc3N3CCOCC3)nc12	20%	i	10%	i	9%
CCNc1oc(-c2ccccc2F)nc1S(=O)(=O)c1ccccc1	1%	?	0%	i	1%
COC(=O)[C@@]12C[C@@H](CC(=O)NCCc3ccccc3OC)C(=O)N(CCc3ccc(OC)c(OC)c3)C1=CCC(C)(C)C2	·	21µM*	·	?	·
O=C1OCCN1C(=O)[C@H]1[C@H](c2ccc(Cl)cc2)C(c2cccc(Cl)c2)=NN1c1ccccc1	3%	i	?	i	12µM*
Cc1ccc(F)cc1NC(=O)CSCc1nc2sc(C)c(C)c2c(=O)[nH]1	-2%	i	12%	i	-17%
Cc1cc(C)c(NC(=O)CSc2nnc(-c3ccncc3)n2Cc2ccco2)c(Cl)c1	1%	23µM*	0%	?	-4%
COC(=O)c1cc(CNC(=O)c2sccc2-c2ccccc2)ccc1OC	0%	i	-7%	i	-8%
CCc1cccc(CC)c1NC(=S)NCCc1c(C)[nH]c2ccc(C)cc12	?	5.8µM*	?	6.5µM*	15µM*
COc1ccccc1CCNc1ncnc2sc(C(=O)N3CCCC3)c(C)c12	0%	·	·	·	·
Cn1c(=O)[nH]c(=O)c2c1nc1n2CCN1c1ccccc1	1%	i	·	i	·
CCn1c(SCC(=O)N2CCN(c3ccccc3)CC2)nnc1-c1cc2cc(Cl)ccc2o1	11µM*	i	-1%	i	-8%
SMILES	PINK1 modulator	KB-V1 MDR tox	MCF10A rereplic	KB-3-1 cytotox	SW480 rerep
CC(C)c1nnc(NC(=O)C2CCN(c3cnccn3)CC2)s1	2%	23µM*	-1%	i	-1%
CCC1(C)Cc2c(sc3nnn(Cc4ccccc4Cl)c(=O)c23)CO1 (configuration not stated)	5%[38.3 µM]	21µM*	16µM*	i	17%
COCCNc1ncnc2ccc(-c3cccc(OC)c3)cc12	0%	·	·	·	·
COc1cccc(CNC23CC4CC(CC(C4)C2)C3)c1OCc1ccccc1	9%	21µM*	29%	?	?
Cc1cccc(NS(=O)(=O)c2ccc(C(=O)N3CCN(c4ccccc4O)CC3)cc2)c1C	-2%	?	23µM*	?	1%
COc1ccccc1C(=O)Nc1c(C(=O)Nc2ccccc2F)oc2ccccc12	10%	i	·	?	·
Cc1cc2c(SCC(=O)Nc3cccc(O)c3)ncnc2s1	0%	i	32%	i	?
Oc1c(C(Nc2cccc(C(F)(F)F)c2)c2cccnc2)ccc2cccnc12 (configuration not stated)	4%	i	?	i	?
COc1ccc(OC)c(C2C(C(=O)c3cc4ccccc4o3)=C(O)C(=O)N2c2cc(C)on2)c1 (configuration not stated)	-2%	3.7µM*	8%	?	2%
COc1cccc(C2=CC(c3cc(Br)ccc3F)n3nnnc3N2)c1 (configuration not stated)	5%	i	·	13µM*	·
Cc1ccc(NC(=S)Nc2ccc(C(C)C)cc2)cc1S(=O)(=O)N1CCCCCC1	11µM*	15µM*	?	i	?
Nc1ccc(-c2nc3c(ccc4ccccc43)[nH]2)cc1	0%	i	23µM*	i	1%
CSc1ccc(CCNC(=O)CCc2c(C)nc3cc(-c4ccccc4)nn3c2C)cc1	1%	i	·	i	·
CN(C)c1nc(N/N=C/c2c[nH]c3ccccc23)nc(N2CCOCC2)n1	0%	i	19%	i	15µM*
CCC(CC)NC(=O)CN1CCN(S(=O)(=O)c2ccc(Br)s2)CC1	1%	?	0%	i	-6%
CC1(C)Cc2ccccc2-c2nnc(SCC(=O)Nc3ccc4c(c3)OCO4)n21	-3%	4.1µM*	6%	i	1%
CC(C)c1ccc(C2C3=C(COC3=O)Nc3cc4c(cc32)OCO4)cc1 (configuration not stated)	1%	1.2µM*	?	0.73µM*	?
Cc1ccc(-c2nnc(SCC(=O)N/N=C/c3ccc(C)s3)n2-c2ccccc2)cc1	0%	21µM*	18µM*	?	?
Cc1ccnc(N2CCCC(C(=O)NCc3cccs3)C2)n1 (configuration not stated)	-1%	i	?	i	-10%
O=C(/C=C/c1cccnc1)/C=C/c1cccnc1	-1%	i	?	2.6µM*	?
Nc1cnccn1	·	i	·	i	·
Cn1cc(SCC(=O)O)c2ccccc21	·	i	11%	i	-17%
